Experimental data: ChEMBL document CHEMBL3988442, “University of Dundee, Small-Polar-MMV Screening Library” (2021)
Screen size: about 48,000 compounds; about 13,000 (27%) showed an effect of 50% or more. The list shows a part of the results.

Test system: Wolbachia pipientis
Assay: Anti-Wolbachia Cell-Based Screen
Type: functional
Parameters: scale not given: in the data most compounds retested in dose-response had high values
Settings: 5 µM

SMILES	Percent Effect [%]
CC(=O)N1C[C@H]2C3(CCN(S(C)(=O)=O)CC3)CC[C@@]2(C(=O)N(C)C)C1	-15.61
Cc1noc(COCC(=O)Nc2ccc(Br)c(C)n2)n1	11.2
CN(C)CC(O)Cn1cc(NCc2ccc(Br)cc2)cn1 (stereo not given)	110.4
O=C(c1cccs1)N1CC[C@@H]2[C@H]1CCC(=O)N2c1ccccc1	4.251
O=C(NCCN1CCOCC1)c1ccc(OCc2ccccc2)nc1	-12.09
N#Cc1c(Cl)nsc1NCc1ccc(N2CCCC(C(N)=O)C2)cc1 (stereo not given)	6.894
CSc1ccc(NC(=O)Cc2cccc(O)c2)nc1	-26.55
COCc1nn(Cc2ccc(Cl)s2)c(=O)o1	85.2
CCN1CC(C(=O)NCc2cccc(SC)c2)CC1=O (stereo not given)	-13.72
CC(C)(C)[S+]([O-])CCNC(=O)c1cccc2ncccc12 (stereo not given)	-2.962
Cc1ccccc1C(CNc1ncnc2c1CCNC2)N(C)C (stereo not given)	84.04
COc1ccc(OCc2cc(C(=O)N3CC=CC3)n[nH]2)c(Cl)c1	6.358
CCS(=O)(=O)N1CCc2ncnc(C)c2CC1	-1.649
CCn1nc(CC(C)C)cc1C(=O)N1C[C@H](O)[C@@H](N2CCCCC2)C1	-3.036
CN(C)C(=O)N1C[C@@H](C(=O)NCc2ccco2)C[C@H]2OCC[C@H]21	111.8
CC(C)NC(=O)N1CCCn2cnc(CN3CCCC3=O)c2C1	81.15
CNC(=O)C1(c2cnccn2)CCCN1C(=O)c1ccccc1C (stereo not given)	116.1
CC(=O)N1CCCC2(CCN(Cc3ccc(Cl)c(C(F)(F)F)c3)C2)C1 (stereo not given)	13.59
CNC(=O)c1nnn(-c2ccccc2F)c1-c1ccccn1	-7.96
Cc1nc(N)sc1C(=O)N1CCCC(COc2ccc(F)cc2)C1 (stereo not given)	-20.41
O=C(CCCc1nc2ccccc2[nH]1)N1CCCC1c1ccccn1 (stereo not given)	-11.11
COc1ccc(Cl)cc1NCC(=O)NCCNc1ncccn1	100.4

SMILES	Percent Effect [%]
O=C(c1ccncc1)N1CCc2ncnc(C3CCOC3)c2CC1 (stereo not given)	1.428
CN(Cc1ccccn1)c1nccc(N2CCN[C@H]3CS(=O)(=O)C[C@H]32)n1	-6.376
COc1c(C2CCCN2c2ncnc3c2cnn3C)c(C)nn1C (stereo not given)	-11.95
CCOc1ccc(NC2CCN(C3CC3)C2=O)cn1 (stereo not given)	-7.266
O=C(CCc1ccccc1)Nc1ncccc1OC(F)F	-7.341
O=C(C1CCC1)N1CCN(Cc2ccc(F)cc2)[C@H]2CS(=O)(=O)C[C@H]21	11.26
Cc1nc(C(C)(C)NC(=O)Nc2ccccc2)no1	-20.84
COc1ccc(OCc2nc(C(=O)NCCN3CCOCC3)co2)cc1	-20.12
CN(C)CCN1CC(C(=O)N2CCC(c3cc(=O)[nH]cn3)CC2)CC1=O (stereo not given)	11.42
CCN(CC)C(CNCc1ccc(C)o1)c1ccco1 (stereo not given)	6.767
CCC(C)n1cnc(S(=O)(=O)N(C)c2cccnc2N(C)C)c1 (stereo not given)	2.284
CC(SCC(=O)NC(N)=O)c1ccccc1F (stereo not given)	-3.716
COc1ccc(CC(=O)N2CCCC(n3cc(C)cn3)C2)cc1F (stereo not given)	-2.795
CN(Cc1ccccc1NCc1ncc[nH]1)C(=O)c1cccs1	4.243
Cc1ncc2c(n1)CN(CCOc1ccc3c(c1)CCC(=O)N3)CC2	3.437
COc1ccccc1CN1CC(O)CN(S(=O)(=O)C(C)C)CC1=O (stereo not given)	100.2
COCCS(=O)(=O)Nc1cc(Cl)ccn1	7.348
COc1ccccc1CNC(=O)N1CCCC(c2nncn2C)C1 (stereo not given)	-1.227
COCCCN(C)c1nc(-c2ccncc2)nc2c1CCN(C(C)=O)C2	7.228
CCc1nccn1C1CCCN(C(=O)CCc2nccs2)C1 (stereo not given)	3.707
Cc1nc2c(c(NCC(c3ccccc3C)N(C)C)n1)CCNC2 (stereo not given)	96.84
Cc1cc(-c2nn3c(C4CCC4)nnc3s2)on1	155.9

SMILES	Percent Effect [%]
NS(=O)(=O)c1ccc(F)c(C(=O)NCCSc2ccccn2)c1	2.11
c1ccc(OCCCn2ccnc2-c2cn(C3CCNCC3)nn2)cc1	87.94
CS(=O)(=O)N1CCCc2sc(C(=O)NC3CC3)nc21	-1.89
CC(=O)N1[C@H](CN(C)C)C[C@@H]2CN(C(=O)Cc3cccs3)CC[C@@H]21.O=C(O)C(F)(F)F	96.5
Cc1cc2c(=O)n3c(nc2s1)CCN(C(=O)c1cnn(C)c1C)CC3	-11.91
CN(C)C(=O)N1CCN(C)c2ncccc2C1	5.475
Cn1cnc2c1CCN(CCCc1ccccc1)C2	0.7928
CC(Oc1cc(Cl)cc(Cl)c1)C(=O)NCCS(N)(=O)=O (stereo not given)	112.6
C[C@@H]1CN(C(=O)CSc2nncn2C)C[C@@]1(O)C1CC1	-9.811
CCS(=O)(=O)NCC(=O)N(C1CC1)C1Cc2ccccc2C1	0.1274
Cc1cnn(C2CCCN(C(=O)CCc3cscn3)C2)c1 (stereo not given)	115.3
CC(=O)N1CCCC2(CN(Cc3ccccc3C(F)(F)F)CCO2)C1 (stereo not given)	-3.341
CC(C)SCCn1ccc2[nH]c(=O)c(C#N)cc2c1=O	-14.16
CCCN1CCC2(C1)c1ccccc1S(=O)(=O)N2Cc1ccc(F)cc1 (stereo not given)	8.528
Cc1ccc(CN2CC[C@@H]3O[C@@H](C(=O)N4CCN(C)CC4)C[C@@H]32)cc1.O=C(O)C(F)(F)F.O=C(O)C(F)(F)F	117.4
Cc1ccc2c(c1)C1(CCN(C(N)=O)CC1)CN2C(=O)N(C)C	10.3
COc1ccccc1N(C)S(=O)(=O)c1cc(C(=O)O)cs1	22.41
CNC(=O)C(CC(C)C)NC(=O)c1cccc(-c2n[nH]c(C)n2)c1 (stereo not given)	-1
Cc1nc(N2CCC3(CCCN(CCO)C3=O)C2)c2sccc2n1 (stereo not given)	-11.1
CN(C)Cc1noc2c1CN(Cc1ccsc1)CC2.O=C(O)C(F)(F)F.O=C(O)C(F)(F)F	-7.7
Cc1ccc(C(=O)NS(=O)(=O)c2cc(Cl)ccc2Cl)c(=O)[nH]1	0.2464
